14 sequences from the supplement of paper PMC10681739 can be followed below.

For assay [1], the target named is T1, ETS1 (UniProt P14921).
T1 sequence: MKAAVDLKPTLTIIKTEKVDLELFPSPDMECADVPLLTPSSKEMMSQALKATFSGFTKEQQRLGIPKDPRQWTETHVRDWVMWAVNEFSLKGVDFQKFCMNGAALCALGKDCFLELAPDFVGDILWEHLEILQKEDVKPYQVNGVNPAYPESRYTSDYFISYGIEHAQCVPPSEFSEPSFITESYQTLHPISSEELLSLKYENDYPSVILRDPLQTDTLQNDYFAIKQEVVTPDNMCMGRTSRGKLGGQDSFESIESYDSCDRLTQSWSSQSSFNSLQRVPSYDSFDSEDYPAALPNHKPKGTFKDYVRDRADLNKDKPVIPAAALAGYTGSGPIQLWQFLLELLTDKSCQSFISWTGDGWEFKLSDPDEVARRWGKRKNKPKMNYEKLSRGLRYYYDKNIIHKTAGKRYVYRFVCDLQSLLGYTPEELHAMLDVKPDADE
Kind of assay: ETS1 binding intensity (PBM fluorescence), ETS1 alone (arbitrary fluorescence units); higher = stronger binding. Conditions: ETS1 concentration 1 nM; RUNX1 concentration 0 nM.

Assay [2] deals with RUNX1 (UniProt Q01196). Kind of assay: RUNX1 binding intensity (PBM fluorescence), RUNX1 alone (arbitrary fluorescence units); higher = stronger binding. The conditions noted are these: RUNX1 concentration 2 nM; ETS1 concentration 0 nM. The protocol:
(§1)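 Cooperative gcPBM on 36-bp genomic probes with neighbouring ETS1 and RUNX1 sites. Recombinant human RUNX1 (2 nM) was incubated alone or with ETS1 (25 nM) and detected with anti-RUNX1 antibody plus Alexa488 secondary. Values are medians over 4 replicate spots; the RUNX1+ETS1 data were normalised to the RUNX1-only data. The probes sit in constant array flanks that are not printed.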

Assay [3] has as its target T1, ETS1. Kind of assay: ETS1 binding intensity (PBM fluorescence) in presence of RUNX1, normalised to ETS1-only experiment (arbitrary fluorescence units); higher = stronger binding. Conditions: ETS1 concentration 1 nM; RUNX1 concentration 25 nM.
In assay [4] the target is RUNX1 (UniProt Q01196). The assay can be described thus: RUNX1 binding intensity (PBM fluorescence) in presence of ETS1, normalised to RUNX1-only experiment (arbitrary fluorescence units); higher = stronger binding. Conditions: RUNX1 concentration 2 nM; ETS1 concentration 25 nM. The protocol: as §1
Sequence of RUNX1 (Q01196 whole entry): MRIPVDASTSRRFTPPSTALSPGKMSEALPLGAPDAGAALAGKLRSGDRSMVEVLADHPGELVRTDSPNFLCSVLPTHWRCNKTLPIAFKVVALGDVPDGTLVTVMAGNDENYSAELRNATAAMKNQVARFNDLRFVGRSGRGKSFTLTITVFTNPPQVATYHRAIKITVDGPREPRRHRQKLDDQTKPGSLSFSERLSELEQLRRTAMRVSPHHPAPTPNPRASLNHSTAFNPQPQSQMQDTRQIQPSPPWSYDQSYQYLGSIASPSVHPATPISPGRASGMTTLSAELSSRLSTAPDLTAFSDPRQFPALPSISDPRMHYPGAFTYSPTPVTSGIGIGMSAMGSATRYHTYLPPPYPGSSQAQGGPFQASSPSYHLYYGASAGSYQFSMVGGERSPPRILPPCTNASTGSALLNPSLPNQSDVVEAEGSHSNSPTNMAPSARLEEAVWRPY
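Throughout, for RUNX1 binding intensity (PBM fluorescence) in presence of ETS1, normalised to RUNX1-only experiment: Full-length recombinant human ETS1 or RUNX1 bound to double-stranded 36-bp genomic probes on microarrays, detected by protein-specific primary antibody and Alexa488 secondary, spot fluorescence as median of four replicate spots.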
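Throughout, for RUNX1 binding intensity (PBM fluorescence), RUNX1 alone: Full-length recombinant human RUNX1 bound to double-stranded 36-bp genomic probes on a high-density microarray, scored as Alexa488 fluorescence per spot via anti-RUNX1 antibody, median of four replicate spots.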

CCACGTCCACAAAGGAAACCGCGGCCTGCCCGGGGA: the ETS1 binding intensity with ETS1 [1] turned out to be 512; with ETS1 [3], 1390. Also, the RUNX1 binding intensity in the assay with RUNX1 [2] was 1080; in the assay with RUNX1 [4] it was 1590.
Turning to ACCGGATGCCGGGGCACCGCCAGATGTGGCCACGAG, the ETS1 binding intensity turned out to be 1500 in the assay with ETS1 [1] and 1730 with ETS1 [3]. Moreover, the RUNX1 binding intensity in the assay with RUNX1 [2] came to 746; with RUNX1 [4], 941.
In the same order, the values of GCTAAGAGCAGGAAATGATCTGGGAACCACCATCAC are 2690, 3070, 719 and 918.
In the same order, the values of GAAATCACATCCTTTTGCAAAACCACAGGTGTTTTG are 409, 1500, 1320 and 3340.
The corresponding values for CCCCACCCAGACAGGAAACTGTGGCTTCTATCAGAT are 3020, 4660, 820 and 1550.
Turning to ATGCCTGTAGGAGGATGTGGTTTCTACACAACTCTG, the results for the ETS1 binding intensity with ETS1 [1] and with ETS1 [3] were 981 and 5640, respectively. In addition, the RUNX1 binding intensity in the assay with RUNX1 [2] is 926; with RUNX1 [4], 1400.
CGCCGGATGCATAAAAGACTGGCTGCGGTGGCTCAG: the ETS1 binding intensity with ETS1 [1] came out at 604; with ETS1 [3], 1300. The RUNX1 binding intensity is 724 with RUNX1 [2] and 973 with RUNX1 [4].
Take GTGAGCCTGTAAAGGAAATTGAGGTTATGTGGCTCA: the ETS1 binding intensity came out at 981 with ETS1 [1] and 1770 with ETS1 [3]. The RUNX1 binding intensity turned out to be 694 with RUNX1 [2] and 864 with RUNX1 [4].
In the same order, the values of CCTAGAACCGGAAGAGAAAGGGGCTGCGGTGCAGCA are 1680, 6270, 845 and 1420.
For the sequence GTCCTCTTCCTGTCCCCCAGGTGGGCATGTGGTTTG, the ETS1 binding intensity in the assay with ETS1 [1] amounted to 519; with ETS1 [3], 751. In addition, the RUNX1 binding intensity with RUNX1 [2] came to 988; in the assay with RUNX1 [4], 1790.
In the case of GGCAACCCAAGGAAGTATCTCTGAAACCACACAACA, the ETS1 binding intensity with ETS1 [1] worked out at 540; with ETS1 [3], 1190. Also, the RUNX1 binding intensity came out at 1040 with RUNX1 [2] and 1110 in the assay with RUNX1 [4].
In the same order, the values of TGGCTTGTTTCCGGTTCCTCTGTGGCGCCGTTCTCG are 3480, 2820, 938 and 2890.
Turning to TGGGGCTAGGCTTCCGGGGCTCTGCGGTCCTCGGCC, the ETS1 binding intensity came to 481 in the assay with ETS1 [1] and 623 with ETS1 [3]. In addition, the RUNX1 binding intensity is 662 in the assay with RUNX1 [2] and 1180 with RUNX1 [4].
The corresponding values for GAGGGGAGGATGTCTGAGCTTTTAATTGTGGTTTCA are 370, 1050, 870 and 943.
